{
  "source": "PubChem BioAssay (NCATS)",
  "note": "Results filed as inconclusive are left out. Entries that show only a call come without a potency. Active and inactive are the calls of the source. Calls follow the shape of the dose curve; as a rule, active = well fitted cell-killing curve with a large enough effect; inconclusive = small, poorly fitted or top-dose-only effect, or effect the other way; inactive = flat fitted curve, though single readings scatter. *1 amine or outer side, *2 acyl side, *3 side chain or, on linkers, in order; H or OH if unused. Where a SMILES comes first, the peptide text is derived from it. Bridges are numbered along the chain shown (N, C = ends). [ ]: non-standard residue; d: D form. The star is where a group is joined. pTerphenylCO(4''-OnC5H11) = CCCCCOc1ccc(-c2ccc(-c3ccc(C(=O)*)cc3)cc2)cc1; Orn(4R-OH,5R-OH) = O=C([C@H](C[C@@H](O)[C@@H](O)N[*:3])N[*:1])[*:2]; hTyr(3S-OH,4S-OH) = N[C@H](C(=O)O)[C@H](O)[C@@H](O)c1ccc(O)cc1; Pro(3S-OH,4S-Me) = C[C@H]1CN[C@H](C(=O)O)[C@H]1O; Hyp = O=C(O)[C@@H]1C[C@@H](O)CN1",
  "data": [
    {"test_system": "CASKI", "experiment": "Primary qHTS to identify gynecologic anti-cancer compounds using libraries of approved drugs and bioactive compounds (AID 1345084); also: nearly all actives have a fitted effect of over 55% in size", "conditions": "Gynecologic cancer cell panel viability, ATPlite luminescence, 48 h; series mostly up to 57.5 µM", "in_short": "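Measured: luminescence after ATPlite addition (15 min, RT). Exposure: 48 h, 37 C, 5% CO2.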", "values": [
      {"smiles": "CC(OC1OCCN(Cc2n[nH]c(=O)[nH]2)C1c1ccc(F)cc1)c1cc(C(F)(F)F)cc(C(F)(F)F)c1", "note": "(stereo unspecified)", "Potency": "inactive"},
      {"smiles": "Fc1ccc(-c2cncc(CN3CCN(c4cccc5c4OCCO5)CC3)c2)cc1", "Potency": "inactive"},
      {"smiles": "C=C(CCC1C(C)(O)CCC2C(C)(C)C(O)CCC12C)C(O)CO", "note": "(stereo unspecified)", "Potency": "inactive"},
      {"smiles": "CCC[C@@]1(CCc2ccccc2)CC(O)=C([C@H](CC)c2cccc(NS(=O)(=O)c3ccc(C(F)(F)F)cn3)c2)C(=O)O1", "Potency": "inactive"},
      {"smiles": "COc1ccc([C@H]2Cc3cccc(O)c3C(=O)O2)cc1OC", "Potency": "inactive"},
      {"smiles": "C/C=C(/C)C(=O)OC1C=C2C3C(C)C(C)C(OC(=O)C(C)C(C)O)CC3(C)CCC2(C)C2(C)CC(OC(C)=O)C3C(C)(C)C(O)C(=O)CC3(C)C12", "note": "(stereo unspecified)", "Potency": "inactive"},
      {"smiles": "CN1CCN(C2=Nc3ccccc3Nc3ccc(Cl)cc32)CC1", "Potency": "inactive"},
      {"smiles": "COc1ccc(NC(=O)c2ccc(-c3ccc(C(=N)N)cc3C)cc2)cc1N1CCN(C)CC1", "Potency": "inactive"},
      {"smiles": "O=C(c1ccccn1)N(Cc1cccs1)C1(C(=O)NC2CCCCC2)CCCCC1", "Potency": "inactive"},
      {"smiles": "O=c1cc(OCc2ccc(F)cc2)ccn1-c1ccc(OCCN2CCCC2)cc1", "Potency": "inactive"},
      {"smiles": "Cc1cccc(N2CCN(C(=O)c3cc(S(=O)(=O)N(C)C)ccc3N3CCCC3)CC2)c1C", "Potency": "inactive"},
      {"smiles": "N#CC(CCCN1CCN(/N=C/c2cccnc2)CC1)(c1ccccc1)c1ccccc1", "Potency": "inactive"},
      {"smiles": "Cc1cccc(C#Cc2cc(F)cc(C#N)c2)n1", "Potency": "inactive"},
      {"smiles": "COc1ccncc1C(=O)NC(=O)Nc1ccc(-c2ccccc2)c(C(F)(F)F)c1", "Potency": "inactive"},
      {"smiles": "Clc1ccc(Cn2c(Cc3ccccc3)nc3ccccc32)cc1", "Potency": "inactive"},
      {"smiles": "Cc1cc2sc(NC(=O)Cc3ccccc3)nc2cc1Cl", "Potency": "inactive"},
      {"smiles": "O=C(Cc1c(F)cccc1F)Nc1cc(OCc2ccc(Cl)cc2)ccn1", "Potency": "inactive"},
      {"smiles": "O=C(c1cc(Cc2n[nH]c(=O)c3ccccc23)ccc1F)N1CCCNCC1", "Potency": "inactive"},
      {"smiles": "CCC(C)/C=C(C)/C=C/C1=CC2=CC(=O)C3(C)OC(C)(O)C(C(=O)OC)C3C2=CO1", "note": "(stereo unspecified)", "Potency": "inactive"},
      {"smiles": "CNc1cc2[nH]c(=O)n(-c3ccc(NC(=O)NS(=O)(=O)c4ccc(Cl)s4)cc3)c(=O)c2cc1F", "Potency": "inactive"},
      {"smiles": "COc1ccc(-n2c(SCCCN3C(=O)c4cccc5cccc(c45)C3=O)nnc2-c2ccncc2)cc1", "Potency": "inactive"},
      {"smiles": "C=C1C(=O)OC2/C=C(\\CO)CC/C=C(\\C=O)C(O)C(OC(=O)C(C)CC)C12", "note": "(stereo unspecified)", "Potency": "inactive"},
      {"smiles": "O=C(Nc1ccccc1C(=O)Nc1ccc(CCO)cc1)c1ccc([N+](=O)[O-])cc1", "Potency": "inactive"},
      {"smiles": "CC1(C)CC[C@]2(C(=O)O)CC[C@]3(C)C(=CCC4[C@@]5(C)C[C@@H](O)[C@H](O)[C@@](C)(CO)C5CC[C@]43C)[C@@H]2[C@@H]1O", "note": "(stereo partly specified)", "Potency": "inactive"},
      {"smiles": "C=C(C(=O)OC[C@H]1O[C@@H](OC(=O)/C=C/c2ccccc2)[C@H](O)[C@@H](O)[C@@H]1O)C(O)CO", "note": "(stereo partly specified)", "Potency": "inactive"},
      {"smiles": "COc1ccccc1OCCNCC(O)CCOc1cccc2[nH]c3ccccc3c12", "note": "(stereo unspecified)", "Potency": "inactive"},
      {"smiles": "CC(C)/C=C1\\NC(=O)C(C(C)C)n2c1nc1ccccc1c2=O", "note": "(stereo unspecified)", "Potency": "inactive"},
      {"smiles": "CCCCCOc1ccc(-c2ccc(-c3ccc(C(=O)N[C@H]4C[C@@H](O)[C@@H](O)NC(=O)[C@@H]5[C@@H](O)[C@@H](C)CN5C(=O)[C@H]([C@@H](C)O)NC(=O)[C@H]([C@H](O)[C@@H](O)c5ccc(O)cc5)NC(=O)[C@@H]5C[C@@H](O)CN5C(=O)[C@H]([C@@H](C)O)NC4=O)cc3)cc2)cc1", "note": "({pTerphenylCO(4''-OnC5H11)}-[Orn(4R-OH,5R-OH)]T[Hyp][hTyr(3S-OH,4S-OH)]T[Pro(3S-OH,4S-Me)]; lactam 1-C)", "Potency": "inactive"},
      {"smiles": "COc1ccccc1C(=O)Nc1cc2c(cc1N1CCCC1)n(C)c(=O)n2C", "Potency": "inactive"},
      {"smiles": "C=C1C(=O)OC2C1CCC1(C)C(O)CCC(=C)C21", "note": "(stereo unspecified)", "Potency": "inactive"},
      {"smiles": "Cc1nc(C#Cc2ccnc(Cl)c2)c(C)n1-c1ccc(OC(F)(F)F)cc1", "Potency": "inactive"},
      {"smiles": "COc1cc(CCc2ccc(OCC=C(C)C)cc2)cc(OC)c1OC", "Potency": "inactive"},
      {"smiles": "CC(=O)[C@H]1CC[C@H]2[C@@H]3CC=C4C[C@@H](OS(=O)(=O)O)CC[C@]4(C)[C@H]3CC[C@]12C", "Potency": "inactive"},
      {"smiles": "C=C(C(=O)O)[C@@H]1CC=C(CCC(C)=O)[C@@H](C)CC1", "Potency": "inactive"},
      {"smiles": "C=C[C@]1(C)C[C@H](O)[C@H]2C(=C)C(=O)O[C@@H]2[C@H]1C(=C)CO", "Potency": "inactive"},
      {"smiles": "CC[C@H](C)/C=C(C)/C=C/C1=CC2=C(Cl)C(=O)[C@](C)(O)[C@H](OC(C)=O)[C@H]2CO1", "Potency": "inactive"}
    ]}
  ]
}
